Measurements published in PubChem BioAssay (EPA / NIEHS).
Results filed as inconclusive are left out. The source made the active and inactive calls. The calls were made as follows, unless noted: active = hit-call score of the fitted dose curve at least 0.9, where 1 is the maximum; inactive = score below 0.9.

What was measured:
[1] = target: Oxysterols receptor LXR-beta (Homo sapiens) (UniProt P55055); assay: ATG_LXRb_TRANS: Attagene TRANS-FACTORIAL HepG2 Assay for human Liver X Receptor beta (LXRb) (AID 2282981; active = hit-call score of the fitted dose curve at least 0.9, where 1 is the maximum); conditions: HepG2 Attagene TRANS GAL4-LXRb reporter, mRNA
Oxysterols receptor LXR-beta (Homo sapiens), sequence (P55055 whole entry, looked up, the tested form may be a part): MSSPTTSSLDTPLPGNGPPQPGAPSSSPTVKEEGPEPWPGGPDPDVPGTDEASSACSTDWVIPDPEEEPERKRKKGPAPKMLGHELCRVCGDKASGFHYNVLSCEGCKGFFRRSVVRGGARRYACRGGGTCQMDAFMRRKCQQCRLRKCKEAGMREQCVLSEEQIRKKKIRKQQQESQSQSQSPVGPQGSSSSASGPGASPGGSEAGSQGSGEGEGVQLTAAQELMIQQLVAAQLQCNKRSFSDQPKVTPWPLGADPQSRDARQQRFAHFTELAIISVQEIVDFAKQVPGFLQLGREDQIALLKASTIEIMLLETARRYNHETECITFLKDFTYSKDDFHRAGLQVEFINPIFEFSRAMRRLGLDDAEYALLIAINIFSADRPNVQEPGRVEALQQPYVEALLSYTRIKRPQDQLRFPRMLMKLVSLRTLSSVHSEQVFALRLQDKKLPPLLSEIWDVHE
Summary of the method: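 Readout: fluorescent reporter mRNA fragments resolved by capillary electrophoresis after RT-PCR. System: transiently transfected human HepG2, exogenous LXRb-Gal4 chimera driving GAL4-UAS reporter, 24 h dosing. Activity fitted upward against DMSO baseline.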

[2] = ATG_M_06_TRANS: Attagene TRANS-FACTORIAL HepG2 Assay for M06 Transcription Factor (Internal Marker) (AID 2282983; active = hit-call score of the fitted dose curve at least 0.9, where 1 is the maximum); conditions: HepG2 Attagene TRANS M06 internal marker reporter
Summary of the method: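 Read-out: fluorescent reporter cDNA fragments resolved by capillary electrophoresis after RT-PCR and HpaI cut. Source cells were HepG2 carrying transfected multi-reporter GAL4 constructs, dosed 24 h. Increase over DMSO control analysed.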

[3] = target: Nuclear receptor subfamily 4 group A member 2 (Homo sapiens) (UniProt P43354); assay: ATG_NURR1_TRANS: Attagene TRANS-FACTORIAL HepG2 Assay for human Nuclear Receptor Related Protein 1 (NURR1) (AID 2282985; active = hit-call score of the fitted dose curve at least 0.9, where 1 is the maximum); conditions: HepG2 Attagene TRANS reporter, mRNA readout
Nuclear receptor subfamily 4 group A member 2 (Homo sapiens), sequence (P43354 whole entry, looked up, the tested form may be a part): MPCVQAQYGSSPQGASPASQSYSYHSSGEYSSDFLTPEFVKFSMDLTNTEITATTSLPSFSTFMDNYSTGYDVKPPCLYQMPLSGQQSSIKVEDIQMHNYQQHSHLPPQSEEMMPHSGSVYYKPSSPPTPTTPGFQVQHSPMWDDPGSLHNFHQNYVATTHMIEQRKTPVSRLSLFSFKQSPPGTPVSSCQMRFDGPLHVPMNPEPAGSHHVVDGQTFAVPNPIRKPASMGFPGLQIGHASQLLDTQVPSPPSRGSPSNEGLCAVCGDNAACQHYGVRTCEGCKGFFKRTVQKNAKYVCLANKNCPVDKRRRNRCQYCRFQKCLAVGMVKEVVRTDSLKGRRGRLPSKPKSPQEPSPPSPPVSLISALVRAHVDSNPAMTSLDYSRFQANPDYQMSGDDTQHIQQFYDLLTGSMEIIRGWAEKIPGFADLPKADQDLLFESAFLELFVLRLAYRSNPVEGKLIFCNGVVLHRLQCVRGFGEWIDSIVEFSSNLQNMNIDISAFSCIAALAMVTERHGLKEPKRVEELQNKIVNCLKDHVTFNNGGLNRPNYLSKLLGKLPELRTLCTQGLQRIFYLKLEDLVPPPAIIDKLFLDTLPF
Summary of the method: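 Read-out: reporter mRNA induction by RT-PCR plus capillary electrophoresis with fluorescence detection, after 24 h dosing of transfected HepG2 cells. Exogenous NR-Gal4 chimera activity drives GAL4-UAS reporter; activity fitted upward versus DMSO.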

[4] = target: Transcriptional activator Myb (Homo sapiens) (UniProt P10242); assay: ATG_Myb_CIS: Attagene CIS-FACTORIAL HepG2 Assay for human Myeloblastosis (Myb) Proto-Oncogene Transcription Factor (AID 2282986); conditions: HepG2 Attagene CIS-FACTORIAL Myb reporter transcription; actives raise or lower the signal
Transcriptional activator Myb (Homo sapiens), sequence (P10242 whole entry, looked up): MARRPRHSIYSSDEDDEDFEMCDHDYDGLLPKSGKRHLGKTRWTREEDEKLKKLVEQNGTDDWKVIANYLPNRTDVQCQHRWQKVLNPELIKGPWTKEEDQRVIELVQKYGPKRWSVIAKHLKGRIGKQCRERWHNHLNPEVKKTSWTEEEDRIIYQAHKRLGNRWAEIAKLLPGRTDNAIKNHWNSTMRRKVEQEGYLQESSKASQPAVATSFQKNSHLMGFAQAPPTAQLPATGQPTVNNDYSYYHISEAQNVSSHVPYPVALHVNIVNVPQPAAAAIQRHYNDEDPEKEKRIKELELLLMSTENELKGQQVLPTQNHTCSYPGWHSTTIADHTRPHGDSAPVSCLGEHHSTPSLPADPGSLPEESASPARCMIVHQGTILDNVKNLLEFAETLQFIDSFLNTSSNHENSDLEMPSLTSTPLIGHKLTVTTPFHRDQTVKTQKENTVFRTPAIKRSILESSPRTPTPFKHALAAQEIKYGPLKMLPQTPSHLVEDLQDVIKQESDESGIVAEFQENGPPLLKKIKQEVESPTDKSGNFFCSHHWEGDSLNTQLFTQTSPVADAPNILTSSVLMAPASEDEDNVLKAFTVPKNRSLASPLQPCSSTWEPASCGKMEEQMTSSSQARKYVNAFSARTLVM
Summary of the method: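 Reporter mRNA is quantified by RT-PCR and capillary electrophoresis 24 h after dosing HepG2 cells transfected with cis-regulated reporter units, which track endogenous transcription factor activity. Gain and loss of signal are fitted versus DMSO baseline.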

[5] = target: Nuclear respiratory factor 1 (Homo sapiens) (UniProt Q16656); assay: ATG_NRF1_CIS: Attagene CIS-FACTORIAL HepG2 Assay for human Nuclear Respiratory Factor 1 (NRF1) Orphan Gene (AID 2282987); conditions: HepG2 NRF1 cis-element reporter, Attagene multiplex; actives raise or lower the signal
Nuclear respiratory factor 1 (Homo sapiens), sequence (Q16656 whole entry, looked up): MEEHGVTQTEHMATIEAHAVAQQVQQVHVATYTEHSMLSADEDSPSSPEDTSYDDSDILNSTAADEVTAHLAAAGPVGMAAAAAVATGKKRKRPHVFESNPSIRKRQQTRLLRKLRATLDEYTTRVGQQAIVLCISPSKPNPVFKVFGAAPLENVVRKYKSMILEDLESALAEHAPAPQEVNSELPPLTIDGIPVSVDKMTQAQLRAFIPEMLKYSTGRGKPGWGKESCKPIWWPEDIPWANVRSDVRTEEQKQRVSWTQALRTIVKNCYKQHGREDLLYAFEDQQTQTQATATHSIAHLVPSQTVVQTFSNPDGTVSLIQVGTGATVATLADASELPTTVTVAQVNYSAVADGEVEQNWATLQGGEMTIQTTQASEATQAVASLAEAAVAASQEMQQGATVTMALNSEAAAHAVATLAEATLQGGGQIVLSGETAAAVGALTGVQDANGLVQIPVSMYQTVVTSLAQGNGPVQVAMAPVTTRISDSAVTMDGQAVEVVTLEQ
Summary of the method: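 Endogenous NRF1-driven reporter transcription in transfected HepG2 cells after 24 h treatment. Readout: RT-PCR products, 6-FAM labelled and resolved by capillary electrophoresis; changes fitted both directions relative to DMSO.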

[6] = ATG_NFI_CIS: Attagene CIS-FACTORIAL HepG2 Assay for human Nuclear Factor I (NFI) (AID 2282989); conditions: HepG2 cis-regulatory reporter, NFI response element transcription; actives raise or lower the signal
Summary of the method: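 HepG2, transient MRTU, 24 h exposure; RNA→cDNA→PCR→FAM label→HpaI→CE fluorescence. Bidirectional fit, DMSO = baseline.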

[7] = target: Myc proto-oncogene protein (Homo sapiens) (UniProt P01106); assay: ATG_Myc_CIS: Attagene CIS-FACTORIAL HepG2 Assay for human Myelocytomatosis (Myc) Proto-Oncogene Transcription Factor (AID 2282990); conditions: HepG2, Attagene cis-reporter transcription factor activity; actives raise or lower the signal
Myc proto-oncogene protein (Homo sapiens), sequence (P01106 whole entry, looked up): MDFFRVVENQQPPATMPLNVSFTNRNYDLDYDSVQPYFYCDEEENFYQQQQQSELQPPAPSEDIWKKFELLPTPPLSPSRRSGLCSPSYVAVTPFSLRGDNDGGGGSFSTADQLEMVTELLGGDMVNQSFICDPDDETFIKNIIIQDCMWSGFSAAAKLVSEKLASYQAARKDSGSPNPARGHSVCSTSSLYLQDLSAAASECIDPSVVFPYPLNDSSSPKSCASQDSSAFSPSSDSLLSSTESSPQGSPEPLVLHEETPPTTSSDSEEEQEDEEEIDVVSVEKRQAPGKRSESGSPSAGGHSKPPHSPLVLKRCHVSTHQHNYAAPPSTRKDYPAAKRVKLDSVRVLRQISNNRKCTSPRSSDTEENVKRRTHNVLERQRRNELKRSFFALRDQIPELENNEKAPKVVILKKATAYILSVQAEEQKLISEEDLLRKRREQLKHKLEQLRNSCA
Summary of the method: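 Transiently transfected HepG2 cells bearing cis-promoter reporter units for endogenous transcription factors; 24 h exposure. Reporter mRNA measured by RT-PCR, 6-FAM primer extension, HpaI cut and capillary electrophoresis; bidirectional fit relative to DMSO.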

[8] = ATG_NF_kB_CIS: Attagene CIS-FACTORIAL HepG2 Assay for human Nuclear Factor Kappa B (NF-kB) (AID 2282991); conditions: HepG2 Attagene cis-factorial NF-kB reporter mRNA; actives raise or lower the signal
Summary of the method: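 Readout is reporter transcript level, gain or loss versus DMSO, measured 24 h post-dose via RT-PCR, fluorescent labelling and capillary electrophoresis. Human HepG2 liver cells carried transiently transfected CIS reporter constructs reflecting endogenous factors.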

[9] = ATG_Oct_MLP_CIS: Attagene CIS-FACTORIAL HepG2 Assay for human Octamer-Binding Transcription Factor (Oct) (AID 2282993); conditions: HepG2 Attagene cis-factorial Oct reporter, mRNA; actives raise or lower the signal
Summary of the method: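 Multiplexed cis-reporter assay in human liver HepG2 cells, 24 h incubation. Reporter RNA amplified and labelled, then resolved by capillary electrophoresis; DMSO serves as negative control and baseline.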

[10] = target: Cellular tumor antigen p53 (Homo sapiens) (UniProt P04637); assay: ATG_p53_CIS: Attagene CIS-FACTORIAL HepG2 Assay for human p53 Transcription Factor (AID 2282994); conditions: HepG2 p53 cis-element reporter, Attagene mRNA; actives raise or lower the signal
Cellular tumor antigen p53 (Homo sapiens), sequence (P04637 whole entry, looked up, the tested form may be a part): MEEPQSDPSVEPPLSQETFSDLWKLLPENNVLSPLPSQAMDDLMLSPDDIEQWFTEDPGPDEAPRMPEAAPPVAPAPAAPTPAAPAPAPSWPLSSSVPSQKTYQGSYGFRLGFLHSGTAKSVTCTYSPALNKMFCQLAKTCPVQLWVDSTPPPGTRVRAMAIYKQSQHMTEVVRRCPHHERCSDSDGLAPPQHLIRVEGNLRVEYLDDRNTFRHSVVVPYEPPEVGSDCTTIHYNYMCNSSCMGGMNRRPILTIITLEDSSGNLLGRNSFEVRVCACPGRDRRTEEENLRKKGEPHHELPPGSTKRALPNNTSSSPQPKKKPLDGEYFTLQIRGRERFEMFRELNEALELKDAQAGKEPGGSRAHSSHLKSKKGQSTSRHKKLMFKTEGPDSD
Summary of the method: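 Steps: transfect HepG2 with multiplexed cis reporter constructs; dose chemicals 24 h; extract RNA, reverse-transcribe, PCR-amplify reporter sequences; FAM-label, HpaI-digest, resolve fragments by CE. Activity fitted both directions relative to DMSO.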

[11] = BSK_3C_uPAR: BioMAP Diversity Plus: 3C Assay for Urokinase-type plasminogen activator receptor (uPAR) Biomarker Activity (AID 2282998); conditions: BioMAP 3C HUVEC, uPAR biomarker ELISA; actives raise or lower the signal
Summary of the method: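 Dose primary human umbilical vein endothelial cells, incubate 24 h, measure cell-surface uPAR by ELISA, then fit the signal in both directions against the DMSO negative control.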

[12] = target: human Peroxisome Proliferator-activated Receptor delta (PPARd), PPARD (gene 5467) (UniProt Q03181); assay: ATG_PPARd_TRANS: Attagene TRANS-FACTORIAL HepG2 Assay for human Peroxisome Proliferator-activated Receptor delta (PPARd) (AID 2283002; active = hit-call score of the fitted dose curve at least 0.9, where 1 is the maximum)
human Peroxisome Proliferator-activated Receptor delta (PPARd), PPARD (gene 5467), sequence (Q03181 whole entry, looked up, the tested form may be a part): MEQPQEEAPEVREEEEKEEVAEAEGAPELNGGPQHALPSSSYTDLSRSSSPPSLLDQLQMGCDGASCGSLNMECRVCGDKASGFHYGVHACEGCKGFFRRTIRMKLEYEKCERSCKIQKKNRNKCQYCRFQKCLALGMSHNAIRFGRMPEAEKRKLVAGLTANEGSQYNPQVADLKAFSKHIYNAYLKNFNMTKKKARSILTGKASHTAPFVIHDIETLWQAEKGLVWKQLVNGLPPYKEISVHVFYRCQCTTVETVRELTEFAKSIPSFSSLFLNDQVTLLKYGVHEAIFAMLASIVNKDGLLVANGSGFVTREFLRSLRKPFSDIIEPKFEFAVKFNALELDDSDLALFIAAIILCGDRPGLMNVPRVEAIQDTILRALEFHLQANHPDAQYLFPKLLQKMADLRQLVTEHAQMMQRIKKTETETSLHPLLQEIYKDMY
Summary of the method: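 HepG2 cells transiently transfected with GAL4-UAS multiplexed reporter units driven by exogenous chimeric NR-GAL4 proteins; 24 h compound exposure. Reporter mRNA measured by RT-PCR, 6-FAM primer extension, HpaI digestion and capillary electrophoresis; gain of signal fitted relative to DMSO.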

[13] = ATG_M_32_TRANS: Attagene TRANS-FACTORIAL HepG2 Assay for M32 Transcription Factor (Internal Marker) (AID 2282984; active = hit-call score of the fitted dose curve at least 0.9, where 1 is the maximum;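 also: transcript level of a background control reporter unit measured by RT-PCR and capillary electrophoresis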); conditions: HepG2 Attagene TRANS M32 internal marker reporter
Summary of the method: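 Read-out: fluorescent reporter cDNA fragments resolved by capillary electrophoresis after RT-PCR of total RNA. Transfected HepG2 cells were exposed to chemical for 24 h. Activity scored in the positive direction relative to DMSO.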

[14] = ATG_NRF2_ARE_CIS: Attagene CIS-FACTORIAL HepG2 Assay for human Nuclear Factor Erythroid 2 Related Factor 2 (NFR2) response to Antioxidant Response Elements (ARE) (AID 2282992); conditions: HepG2 Attagene ARE/NRF2 reporter, transcription factor activity; actives raise or lower the signal;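 as to AC50: reporter mRNA level measured by RT-PCR and capillary electrophoresis fluorescence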
Summary of the method: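 Endogenous transcription factor activity in human liver HepG2 cells is tracked via a cis-element-driven reporter within a multiplexed set. mRNA induction is read by RT-PCR and capillary electrophoresis after 24 h, with DMSO as baseline.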

[15] = target: Hepatocyte nuclear factor 4-alpha (Homo sapiens) (UniProt P41235); assay: ATG_HNF4a_TRANS: Attagene TRANS-FACTORIAL HepG2 Assay for human Hepatocyte Nuclear Factor 4 alpha (HNF4a) (AID 2282982; active = hit-call score of the fitted dose curve at least 0.9, where 1 is the maximum); conditions: HepG2 HNF4a transactivation reporter, mRNA readout
Hepatocyte nuclear factor 4-alpha (Homo sapiens), sequence (P41235 whole entry, looked up): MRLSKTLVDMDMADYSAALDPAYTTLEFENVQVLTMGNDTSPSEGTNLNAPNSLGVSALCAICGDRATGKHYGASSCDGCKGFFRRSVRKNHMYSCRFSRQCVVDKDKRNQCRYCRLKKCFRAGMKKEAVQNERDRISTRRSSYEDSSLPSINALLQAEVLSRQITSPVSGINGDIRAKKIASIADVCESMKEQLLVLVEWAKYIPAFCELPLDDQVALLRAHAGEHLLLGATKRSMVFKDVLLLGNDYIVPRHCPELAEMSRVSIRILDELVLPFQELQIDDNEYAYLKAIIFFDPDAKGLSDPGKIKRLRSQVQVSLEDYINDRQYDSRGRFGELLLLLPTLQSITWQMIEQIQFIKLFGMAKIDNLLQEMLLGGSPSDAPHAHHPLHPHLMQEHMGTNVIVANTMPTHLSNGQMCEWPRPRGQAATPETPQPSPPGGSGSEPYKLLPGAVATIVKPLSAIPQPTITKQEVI
Summary of the method: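 Transient MRTU transfection of HepG2, 24 h dosing. Readout: reporter mRNA via RT-PCR + capillary electrophoresis, fluorescence; activity fit upward relative to DMSO control.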

[16] = BSK_3C_VCAM1: BioMAP Diversity Plus: 3C Assay for Vascular cell adhesion molecule 1 (VCAM1) Biomarker Activity (AID 2282999); conditions: BioMAP 3C HUVEC, VCAM1 ELISA, cytokine-stimulated; actives raise or lower the signal
Summary of the method: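 HUVEC primary cells, 24 h compound exposure; VCAM-1 by ELISA; gain/loss of signal fitted bidirectionally vs DMSO baseline.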

[17] = BSK_4H_Eotaxin3: BioMAP Diversity Plus: 4H Assay for Eotaxin 3 Biomarker Activity (AID 2283000); conditions: primary human endothelial cells (HUVEC); actives raise or lower the signal
Summary of the method: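 Readout is Eotaxin-3 (CCL26) level by ELISA in primary human umbilical vein endothelial cells harvested 24 h after chemical exposure; activity fitted in both directions against DMSO control.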

[18] = BSK_3C_TissueFactor: BioMAP Diversity Plus: 3C Assay for Tissue Factor Biomarker Activity (AID 2282997); conditions: BioMAP 3C HUVEC, tissue factor biomarker readout; actives raise or lower the signal
Summary of the method: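 HUVEC, 3C system, 24 h post-dose; Tissue Factor by ELISA; bidirectional fit vs DMSO baseline.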

[19] = target: human Peroxisome Proliferator-activated Receptor alpha (PPARa), PPARA (gene 5465) (UniProt Q07869); assay: ATG_PPARa_TRANS: Attagene TRANS-FACTORIAL HepG2 Assay for human Peroxisome Proliferator-activated Receptor alpha (PPARa) (AID 2283001; active = hit-call score of the fitted dose curve at least 0.9, where 1 is the maximum)
human Peroxisome Proliferator-activated Receptor alpha (PPARa), PPARA (gene 5465), sequence (Q07869 whole entry, looked up, the tested form may be a part): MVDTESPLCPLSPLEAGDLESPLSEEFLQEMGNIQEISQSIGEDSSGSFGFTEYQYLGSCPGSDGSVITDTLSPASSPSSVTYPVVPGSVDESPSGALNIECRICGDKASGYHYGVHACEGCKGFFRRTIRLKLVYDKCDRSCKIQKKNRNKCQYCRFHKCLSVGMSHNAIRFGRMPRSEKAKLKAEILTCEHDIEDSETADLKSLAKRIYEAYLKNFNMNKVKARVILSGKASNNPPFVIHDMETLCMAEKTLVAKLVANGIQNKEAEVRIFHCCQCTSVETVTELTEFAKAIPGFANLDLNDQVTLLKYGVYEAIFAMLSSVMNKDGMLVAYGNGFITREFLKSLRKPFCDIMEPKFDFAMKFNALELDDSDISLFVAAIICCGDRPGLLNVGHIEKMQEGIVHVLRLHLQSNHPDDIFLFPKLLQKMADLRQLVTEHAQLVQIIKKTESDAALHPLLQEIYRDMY
Summary of the method: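 Transient HepG2 transfection, GAL4-UAS reporters, NR-Gal4 chimeras; 24 h compound exposure. Readout: reporter transcripts by RT-PCR, 6-FAM primer extension, HpaI digest, capillary electrophoresis. Positive direction vs DMSO baseline.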

Measured: AC50

CCN(CC)CCO
not listed: [13] | [14] | [15] | [16] | [17] | [18] | [19]
inactive: all other assays above

Clc1ccc(C(c2ccc(Cl)cc2)C(Cl)(Cl)Cl)cc1
active: [6] 42.1 µM | [14] 36.4 µM | [11] 15.2 µM
not listed: [15] | [16] | [17] | [18] | [19]
inactive: all other assays above

C1=Cc2cccc3cccc1c23
not listed: [14] | [16] | [17] | [18] | [19]
inactive: all other assays above

CCCSC(=O)N(CCC)CCC
not listed: [13] | [14] | [18] | [19]
inactive: all other assays above

Cc1ccc([N+](=O)[O-])cc1
not listed: [1] | [3] | [8] | [13] | [14] | [15] | [16] | [19]
inactive: all other assays above

CS(=O)(=O)NC(=O)c1cc(Oc2ccc(C(F)(F)F)cc2Cl)ccc1[N+](=O)[O-]
inactive: [13] | [4] | [5] | [6] | [9] | [10] | [18] | [16] | [17] | [19]
active: [11] 28.6 µM

O=C(Nc1ccccc1)c1ccccc1I
active: [14] 20.3 µM
not listed: [1] | [3] | [7] | [10] | [15] | [16] | [19]
inactive: all other assays above

CC(C)(C)C(O)(CCc1ccc(Cl)cc1)Cn1cncn1 (stereo unspecified)
active: [14] 88.8 µM
not listed: [1] | [3] | [15] | [17] | [18] | [19]
inactive: all other assays above

c1ccc2c(c1)-c1cccc3cccc-2c13
active: [3] 160 µM | [18] 0.669 µM
not listed: [1] | [7] | [13] | [14] | [15]
inactive: all other assays above

CCCCCOC(=O)c1ccccc1C(=O)OCCCCC
active: [14] 56.4 µM | [9] 161 µM | [17] 20 µM
not listed: [1] | [12] | [15] | [16] | [18]
inactive: all other assays above

c1ccc(NNc2ccccc2)cc1
active: [14] 27.8 µM
not listed: [1] | [2] | [3] | [7]
inactive: all other assays above

Cc1ccc(N=C=O)cc1N=C=O
inactive: [2] | [4] | [5] | [6] | [7] | [8] | [9] | [10] | [11] | [16]

CC(C)(O)c1cnn2c(-c3ccc(F)c(-c4c(F)cccc4C#N)c3)cnc2n1
inactive: [13] | [4] | [6] | [8] | [9] | [19] | [12]
active: [5] 8.4 µM | [10] 8.54 µM | [18] 28.2 µM | [11] 31.3 µM | [17] 33.6 µM

ClC1=C(Cl)[C@]2(Cl)[C@H]3[C@H]([C@@H]4C=C[C@H]3C4)[C@@]1(Cl)C2(Cl)Cl
active: [9] 25.1 µM | [18] 28.5 µM | [11] 16.1 µM | [16] 28.7 µM
not listed: [1] | [2] | [8] | [13] | [14] | [17]
inactive: all other assays above

c1ccc(N=Nc2ccccc2)cc1
not listed: [1] | [3] | [12] | [13] | [14] | [15] | [17]
inactive: all other assays above

O=[N+]([O-])c1ccc(Oc2ccc(Cl)cc2Cl)cc1
active: [11] 9.38 µM
not listed: [1] | [7] | [15] | [16] | [17] | [18]
inactive: all other assays above

Cc1ccc(N)c(N)c1
active: [14] 8.84 µM | [9] 42.3 µM | [16] 5.57 µM
inactive: [2] | [4] | [5] | [6] | [8] | [10] | [11] | [17] | [19]

N#CC(Br)(Br)C(N)=O
active: [8] 157 µM
not listed: [1] | [13] | [14] | [15] | [16] | [19]
inactive: all other assays above

CCOC(=O)[C@]1(c2ccccc2)Oc2ccccc2[C@@H]1N
inactive: [15] | [3] | [4] | [16] | [19]
active: [5] 58.2 µM | [6] 46.4 µM | [8] 33 µM | [9] 28.8 µM | [18] 20 µM | [11] 20 µM
